Measurements as given in PubChem BioAssay (Tox21).
Inconclusive results are not listed. Activity calls are given as the source filed them. Unless noted, calls follow the shape of the dose curve; as a rule, active = well fitted curve in the direction sought with a large enough effect in the repeat runs; inconclusive = weak or mixed curves; inactive = no such curve, though single readings can be large; an effect the other way counts as inactive or inconclusive.

Key:
[1] = qHTS RealTime-Glo MT Cell Viability Assay in HEK293 cells - 0 hour (AID 1224880); also: top concentration of the series differs between compounds; nearly all actives have a fitted effect of over 45% in size
Outline: (§1)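 Viable HEK293 cells reduce a cell-permeant prosubstrate; the product diffuses out and is consumed by NanoLuc in the medium to give light. Compounds went in after a 5 h incubation and plates were read over the treatment course.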

[2] = A CellTox Green Cytotoxicity Assay to monitor cytotoxicity in HEK293 cells - 32 hour (AID 1224881); also: nearly all actives have a fitted effect of over 40% in size
Outline: (§2)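 Fluorescence intensity, read at 0, 8, 16, 24, 32 and 40 h of compound treatment, reflected dye binding to DNA of dead HEK293 cells; compounds (23 nL, DMSO) were added 5 h after plating cells with reagent.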

[3] = A CellTox Green Cytotoxicity Assay to monitor cytotoxicity in HepG2 cells - 0 hour (AID 1224882); also: nearly all actives have a fitted effect of over 35% in size
Outline: (§3)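 Using 1536-well format, dye-containing HepG2 suspension was seeded, allowed 5 h at 37 C/5% CO2, dosed by pintool with compounds, positive and negative controls, and imaged for fluorescence across 40 h.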

[4] = A CellTox Green Cytotoxicity Assay to monitor cytotoxicity in HepG2 cells - 32 hour (AID 1224883); also: nearly all actives have a fitted effect of over 50% in size
Outline: as §3

[5] = A CellTox Green Cytotoxicity Assay to monitor cytotoxicity in HEK293 cells - 8 hour (AID 1224884); also: nearly all actives have a fitted effect of over 35% in size
Outline: as §2

[6] = qHTS RealTime-Glo MT Cell Viability Assay in HepG2 cells - 16 hour (AID 1224885); also: nearly all actives have a fitted effect of over 50% in size
Outline: (§4)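 qHTS, HepG2, 600 cells/well, RealTime-Glo (NanoLuc + prosubstrate) added with cells; 5 h preincubation; DMSO compound addition; 37 C; luminescence at 0/8/16/24/32/40 h.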

[7] = qHTS RealTime-Glo MT Cell Viability Assay in HEK293 cells - 24 hour (AID 1224886); also: top concentration of the series differs between compounds; nearly all actives have a fitted effect of over 50% in size
Outline: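 Assay medium contained NanoLuc luciferase plus cell-permeant prosubstrate, added with HEK293 cells at 600 cells/well. After 5 h at 37 C/5% CO2 compounds were added; plates stayed at 37 C for 40 h with serial luminescence reads.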

[8] = qHTS RealTime-Glo MT Cell Viability Assay in HEK293 cells - 8 hour (AID 1224887); also: top concentration of the series differs between compounds; nearly all actives have a fitted effect of over 50% in size
Outline: as §1

[9] = A CellTox Green Cytotoxicity Assay to monitor cytotoxicity in HEK293 cells - 16 hour (AID 1224888); also: nearly all actives have a fitted effect of over 35% in size
Outline: as §2

[10] = qHTS RealTime-Glo MT Cell Viability Assay in HepG2 cells - 0 hour (AID 1224889); also: nearly all actives have a fitted effect of over 50% in size
Outline: as §4

[11] = A CellTox Green Cytotoxicity Assay to monitor cytotoxicity in HepG2 cells - 8 hour (AID 1224890); also: nearly all actives have a fitted effect of over 45% in size
Outline: as §3

[12] = qHTS assay to identify small molecule antagonists of the estrogen receptor alpha (ER-alpha) signaling pathway using the BG1 cell line in the presence of 0.1 nM 17-beta-estradiol - cell viability counter screen (AID 1259241); also: nearly all actives have a fitted effect of over 40% in size
Outline: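 Measures cytotoxicity alongside the ER-alpha antagonist readout: VM7Luc4E2 cells, charcoal-stripped serum, 0.1 nM 17beta-estradiol final, 22 hr compound incubation at 37C, CellTiter-Fluor fluorescence.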

[13] = qHTS assay to identify small molecule antagonists of the androgen receptor (AR) signaling pathway using the MDA cell line in the presence of 0.5 nM R1881 - cell viability counter screen (AID 1259242); also: nearly all actives have a fitted effect of over 45% in size
Outline: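 Viability of MDA-kb2 cells was multiplexed with the luciferase AR readout; after 16 hr with compounds and R1881 at 0.5 nM final, CellTiter-Fluor fluorescence was recorded.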

[14] = qHTS assay to identify small molecule HDAC inhibitors (AID 1259364);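 also: wild-type HCT-116 cells with endogenous class I/II HDAC activity; top concentration of the series differs between compounds; nearly all actives have a fitted effect of over 45% in size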
Outline: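 Read-out: luminescence of HDAC-Glo I/II reagent, 30 min RT, reflecting class I/II deacetylase activity in whole HCT-116 cells pre-exposed 2 h to DMSO-dissolved compounds.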

[15] = qHTS assay to identify small molecule HDAC inhibitors - cell viability counter screen (AID 1259365)
Outline: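 Following a 2hr exposure of overnight-plated wild-type HCT-116 cells to DMSO-delivered compounds, CellTiter-Glo was added and luminescence recorded after 30min at room temperature.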

[16] = qHTS assay to identify small molecule agonists of the sonic hedgehog signaling (Shh) pathway - cell viability counter screen (AID 1259366); also: nearly all actives have a fitted effect of over 50% in size
Outline: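 After a 4hr attachment at 37C, NIH/3T3 cells bearing an integrated Gli1-driven luciferase reporter were dosed with compounds. Treatment lasted 24hr, with the final hour including CellTiter-Fluor for a fluorescence viability measurement.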

[17] = qHTS assay to identify small molecule antagonists of the sonic hedgehog signaling (Shh) pathway - cell viability counter screen (AID 1259367); also: nearly all actives have a fitted effect of over 55% in size
Outline: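 NIH/3T3-derived Gli1-Luc reporter cells, 2,000/well, plated 4 hr before compound addition, then stimulated with conditioned medium for 24 hr at 37C. Viability measured in the same wells by CellTiter-Fluor fluorescence, reagent added at 23 hr for 1 hr.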

[18] = qHTS assay to identify small molecule phospholipidosis (PLD) inducers (AID 1259344; active = well fitted curve in the direction sought with a large enough effect; an effect the other way counts as inactive or inconclusive)
Outline: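 HepG2 cells, 900/well, treated with compound plus LipidTOX Red for 24 h at 37 C; amiodarone positive and DMSO negative controls. Fixed with paraformaldehyde/Hoechst, then high-content imaging scored LipidTOX pit count and integrated intensity per well and per cell.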

Measured: Potency

CC/C=C\CCO
inactive: [1] | [2] | [3] | [4] | [5] | [6] | [7] | [8] | [9] | [10] | [11] | [12] | [13] | [14] | [15] | [16] | [17]

CC(C)Cc1nccs1
inactive: [1] | [2] | [3] | [4] | [5] | [6] | [7] | [8] | [9] | [10] | [11] | [12] | [13] | [14] | [15] | [16] | [17]

C[Si](C)(C)O[Si](C)(C)O[Si](C)(C)C
inactive: [1] | [2] | [3] | [4] | [5] | [6] | [7] | [8] | [9] | [10] | [11] | [12] | [13] | [14] | [15] | [16] | [17]

CC(CN=Cc1ccccc1O)N=Cc1ccccc1O (stereo not drawn)
inactive: [1] | [2] | [3] | [4] | [5] | [6] | [7] | [8] | [9] | [10] | [11] | [12] | [13] | [14] | [15] | [16]

CC(C(=O)O)c1ccc(/C=C2\CCCCC2=O)cc1 (stereo not drawn)
inactive: [1] | [2] | [3] | [4] | [5] | [6] | [7] | [8] | [9] | [10] | [11] | [12] | [13] | [18] | [15] | [16] | [17]

CCC(C)C1N=C(C)C(C)S1 (stereo not drawn)
inactive: [1] | [2] | [3] | [4] | [5] | [6] | [7] | [8] | [9] | [10] | [11] | [12] | [13] | [14] | [15] | [16]

CC(=O)Nc1ccccc1O
inactive: [1] | [2] | [3] | [4] | [5] | [6] | [7] | [8] | [9] | [10] | [11] | [12] | [13] | [14] | [16] | [17]

Cc1c(Nc2ncccc2C(=O)O)cccc1C(F)(F)F
inactive: [1] | [2] | [3] | [4] | [5] | [6] | [7] | [8] | [9] | [10] | [11] | [12] | [13] | [18] | [15] | [16] | [17]
